{
  "source": "ChEMBL document CHEMBL1961873",
  "about": "“Compounds: GSK PKIS; Assays: Nanosyn kinase panel” (2012)",
  "data": [
    {"molecular_target": "MAP kinase-interacting serine/threonine-protein kinase 2 (Homo sapiens) (UniProt Q9HBH9)", "sequence (Q9HBH9 whole entry, looked up)": "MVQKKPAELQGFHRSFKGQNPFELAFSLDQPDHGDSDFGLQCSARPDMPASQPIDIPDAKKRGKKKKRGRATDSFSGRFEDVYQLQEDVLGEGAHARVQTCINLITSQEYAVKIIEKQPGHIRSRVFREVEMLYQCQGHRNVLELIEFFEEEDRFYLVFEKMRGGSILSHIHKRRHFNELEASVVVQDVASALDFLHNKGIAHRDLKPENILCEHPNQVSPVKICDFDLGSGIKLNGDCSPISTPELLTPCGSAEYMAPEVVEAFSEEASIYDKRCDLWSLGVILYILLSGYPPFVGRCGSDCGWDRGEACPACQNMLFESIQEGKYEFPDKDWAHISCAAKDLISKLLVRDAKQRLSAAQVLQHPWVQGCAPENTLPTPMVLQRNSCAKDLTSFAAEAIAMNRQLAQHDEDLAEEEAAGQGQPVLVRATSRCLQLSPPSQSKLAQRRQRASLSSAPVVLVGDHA", "conditions": "at 0.1 µM", "units": {"inhibition": "%"}, "values": [
      {"smiles": "CCc1nn2ncccc2c1-c1ccnc(NC2CC2)n1", "inhibition": 2.69},
      {"smiles": "COC(=O)c1sc(-n2cnc3cc(OC)c(OC)cc32)cc1OCc1ccccc1C(F)(F)F", "inhibition": 0.22},
      {"smiles": "[O-][S+]1CCN(Cc2ccc(-c3ccc4ncnc(Nc5ccc(OCc6cccc(F)c6)c(Cl)c5)c4c3)o2)CC1", "inhibition": 1.46},
      {"smiles": "CCn1c(-c2nonc2N)nc2c(C#CC(C)(C)O)ncc(OC3CCNCC3)c21", "inhibition": 2.54},
      {"smiles": "CC(C)(CO)CNC(=O)c1ccc2c(c1)/C(=N/Nc1ccc(S(N)(=O)=O)cc1)C(=O)N2", "inhibition": -0.26},
      {"smiles": "CCCN1CCC(c2ccc(Nc3nc(Nc4cc(F)ccc4C(N)=O)c4cc[nH]c4n3)c(OC)c2)CC1", "inhibition": 3.26},
      {"smiles": "COc1ccc(-c2cc(-c3c[nH]nc3-c3ccccn3)ccn2)cc1", "inhibition": 2},
      {"smiles": "COc1ccc(-c2cc3c(N)ncnc3o2)cc1", "inhibition": 0.74},
      {"smiles": "COC(=O)Nc1nc2ccc(S(=O)(=O)c3ccc(NC(=O)Nc4cc(C(F)(F)F)ccc4F)cc3)cc2[nH]1", "inhibition": 1},
      {"smiles": "Fc1ccc(-c2nn3ccccc3c2-c2ccncc2)cc1", "inhibition": -0.39},
      {"smiles": "CN1CCC(n2cnc(-c3ccc(F)cc3)c2-c2ccnc(N)n2)CC1", "inhibition": 3.66},
      {"smiles": "COc1cccc(-n2ncc3c(N/N=C/c4ccc(F)cc4)ncnc32)c1", "inhibition": 4.13},
      {"smiles": "Fc1cccc(COc2ccc(Nc3ncnc4sc(-c5ccco5)cc34)cc2Cl)c1", "inhibition": -0.22},
      {"smiles": "Fc1ccc(-c2cc(-c3c[nH]nc3-c3ccccn3)ccn2)cc1", "inhibition": 2.83},
      {"smiles": "CCCN(CCS(C)(=O)=O)Cc1ccc(-c2ccc3ncnc(Nc4ccc(OCc5cccc(F)c5)c(Cl)c4)c3c2)o1", "inhibition": 2.98},
      {"smiles": "COc1cccc(-c2c[nH]c3c(N/N=C/c4ccncc4)ncnc23)c1", "inhibition": 11.8},
      {"smiles": "CC1=C(C(=O)Nc2cc(Cl)c3[nH]ncc3c2)C(c2ccc(C(F)(F)F)cc2)CC(=O)N1", "note": "(centres undefined)", "inhibition": 2.19},
      {"smiles": "CS(=O)(=O)CCNCc1coc(-c2ccc3ncnc(Nc4ccc(OCc5ccccc5)cc4)c3c2)c1", "inhibition": 3.42},
      {"smiles": "CCn1c(-c2nonc2N)nc2cnc(Oc3cccc(NC(=O)c4ccc(N(C)C)cc4)c3)cc21", "inhibition": 3.41},
      {"smiles": "CNC(=O)c1cc(-c2ccc(F)cc2)cc(-c2ccc(S(=O)(=O)N3CCCC3)cc2)c1N", "inhibition": -0.84},
      {"smiles": "O=S(=O)(CCNCc1ccc(-c2ccc3ncnc(Nc4ccc(OCc5cccc(F)c5)c(Cl)c4)c3c2)o1)c1ccccc1", "inhibition": 0.8},
      {"smiles": "N#Cc1c(NC(=O)c2ccc(F)cc2)sc2c1CCCC2", "inhibition": 0.57},
      {"smiles": "CNC(=O)c1cccc(C#Cc2cncnc2Nc2ccc(OCc3cccc(F)c3)c(Cl)c2)c1", "inhibition": 1.92},
      {"smiles": "CCn1c(-c2nonc2N)nc2c(C#CC(C)(C)O)nc(OC[C@H](N)c3ccccc3)cc21", "inhibition": 3.54},
      {"smiles": "Nc1ncc(-c2cccc(S(N)(=O)=O)c2)c2scc(-c3ccc(F)c(Cl)c3)c12", "inhibition": 1.7},
      {"smiles": "c1ccc(COc2ccc(Nc3ncnc4ccc(-c5ccco5)cc34)cc2)cc1", "inhibition": 2.49},
      {"smiles": "N#Cc1c(NC(=O)CN2CCOCC2)sc2c1CCCC2", "inhibition": 1.2},
      {"smiles": "NS(=O)(=O)c1ccc(N/N=C2\\C(=O)Nc3ccc4ncccc4c32)cc1", "inhibition": 2.52},
      {"smiles": "O=C(O[C@H]1CN[C@H](C#Cc2cc3ncnc(Nc4ccc(Cc5ccccc5)cc4)c3s2)C1)N1CCOCC1", "inhibition": 9.26},
      {"smiles": "CC(=O)Nc1cccc(C#Cc2cncnc2Nc2ccc(OCc3cccc(F)c3)c(Cl)c2)c1", "inhibition": 1.16},
      {"smiles": "Cc1cccc(Nc2ncc(-c3ccccc3)o2)c1", "inhibition": 3.35},
      {"smiles": "FC(F)(F)c1cccc(-c2nn3ncccc3c2-c2ccnc(Nc3ccc4c(c3)OCCO4)n2)c1", "inhibition": 0.83},
      {"smiles": "CCNC(=O)O[C@H]1CN[C@H](C#Cc2cc3ncnc(Nc4ccc(OCc5cccc(F)c5)c(Cl)c4)c3s2)C1", "inhibition": 0.73},
      {"smiles": "CNC(=O)c1cncc(/C=C/c2ccccc2Cl)c1", "inhibition": 6.83}
    ]}
  ]
}
